{"source": "PubChem BioAssay (NCATS)", "note": "Measured potencies and affinities stand elsewhere. Values without a mark were called inactive. The rule behind the calls is not given here. Note: 0% is about no effect."}
{"settings": "Ebola virus entry assay, green fluorescence channel", "units": {"efficacy": "%"}}
{"smiles": "NNc1ccccc1", "efficacy": -13.5}
{"smiles": "CCCCCCCCCCCCCCCCN", "efficacy": -37.3}
{"smiles": "Cc1c(F)c(N2CCNC(C)C2)cc2c1c(=O)c(C(=O)O)cn2C1CC1", "note": "(stereo not given)", "efficacy": -15}
{"smiles": "COc1ccc(Cc2cnc(N)nc2N)cc1OC", "efficacy": -23.5}
{"smiles": "O=C(O)CCCC[P+](c1ccccc1)(c1ccccc1)c1ccccc1", "efficacy": 19.9}
{"smiles": "CC(CC(C#N)(c1ccccc1)C(C)C)N(C)C", "note": "(stereo not given)", "efficacy": -15}
{"smiles": "NC(=O)NS(=O)(=O)c1ccc(Cl)cc1", "efficacy": -22.2}
{"smiles": "OC1(c2ccccc2)CCNCC1", "efficacy": 9.98}
{"smiles": "O=C1NCC2(CCN(CCc3ccccc3)CC2)O1", "efficacy": 10.9}
{"smiles": "CC1(C)O[C@@H]2C[C@H]3[C@@H]4C[C@H](F)C5=CC(=O)C=C[C@]5(C)[C@@]4(F)[C@@H](O)C[C@]3(C)[C@]2(C(=O)CO)O1", "efficacy": 10.5}
{"smiles": "CCn1nc(C(=O)O)c(=O)c2cc3c(cc21)OCO3", "efficacy": 37.2}
{"smiles": "Cc1nc(-c2ccc(Cl)cc2)oc1COC(C)(C)C(=O)O", "efficacy": -18.2}
{"smiles": "CNC(C)(C)Cc1ccccc1", "efficacy": -14.9}
{"smiles": "Cc1c(N(C)CS(=O)(=O)O)c(=O)n(-c2ccccc2)n1C", "efficacy": -26.4}
{"smiles": "CCCCCCCCCCCCCCCC(=O)NCCO", "efficacy": 20.8}
{"smiles": "CCS(=O)(=O)c1ccc(OC)c(C(=O)OC)c1", "efficacy": 18.9}
{"smiles": "N#CCC(=O)NN", "efficacy": -12.5}
{"smiles": "CC(C)(C)C1CCC(CC2=C(O)c3ccccc3C(=O)C2=O)CC1", "note": "(stereo not given)", "efficacy": -22.8}
{"smiles": "CC(C)=CCC/C(C)=C/CO", "efficacy": -28.2}
{"smiles": "COc1cccc2c1C(=O)c1c(O)c3c(c(O)c1C2=O)C[C@@](O)(C(=O)CO)CC3OC1CC(N2CCOC(OC)C2)C(O)C(C)O1", "note": "(stereo not given in full)", "efficacy": 57.9}
{"smiles": "CO/N=C(/C(=O)N[C@@H]1C(=O)N2C(C(=O)OCOC(=O)C(C)(C)C)=C(C)CS[C@H]12)c1csc(N)n1", "efficacy": -17.1}
{"smiles": "Cc1cccc(C)c1OCC(=O)N[C@@H](Cc1ccccc1)[C@@H](O)C[C@H](Cc1ccccc1)NC(=O)[C@H](C(C)C)N1CCCNC1=O", "efficacy": 20.6}
{"smiles": "O=c1[nH]c(=O)n([C@H]2C[C@H](O)[C@@H](CO)O2)cc1Br", "efficacy": -9.16}
{"smiles": "CCOc1ccc2nc3cc(N)ccc3c(N)c2c1", "efficacy": 18.4}
{"smiles": "OCc1cccnc1", "efficacy": -9.44}
{"smiles": "NC(=O)n1c(O)c(C(=O)c2cccs2)c2cc(Cl)ccc21", "efficacy": 15}
{"smiles": "CN(CC1(C)CCCO1)S(=O)(=O)c1ccc(Cl)c(S(N)(=O)=O)c1", "note": "(stereo not given)", "efficacy": -11}
{"smiles": "C/C(=C(\\CCO)SS/C(CCO)=C(\\C)N(C=O)Cc1cnc(C)nc1N)N(C=O)Cc1cnc(C)nc1N", "efficacy": -13}
{"smiles": "C=CCN1C[C@H](C)N([C@H](c2ccc(C(=O)N(CC)CC)cc2)c2cccc(OC)c2)C[C@H]1C", "efficacy": -18.5}
{"smiles": "Cc1cc(C)c(NC(=O)CN(CC(=O)O)CC(=O)O)c(C)c1Br", "efficacy": 7.04}
{"smiles": "COc1ccccc1N1CCN(CCCCNC(=O)c2ccc(-c3ccc(C(C)=O)cc3)cc2)CC1", "efficacy": 25.2}
{"smiles": "Cc1nc2ccc(CN(C)c3ccc(C(=O)N[C@@H](CCC(=O)O)C(=O)O)s3)cc2c(=O)[nH]1", "efficacy": 17.4}
{"smiles": "COc1cc2c(Nc3ccc(Br)cc3F)ncnc2cc1OCC1CCN(C)CC1", "efficacy": 16.7}
{"smiles": "CCOC(=O)CC(SP(=S)(OC)OC)C(=O)OCC", "note": "(stereo not given)", "efficacy": -13.3}
{"smiles": "COc1ccc2[nH]cc(CCNC(C)=O)c2c1", "efficacy": -12.3}
{"smiles": "COc1ccc2c(c1)c(CC(=O)OC/C=C(\\C)CC/C=C(\\C)CCC=C(C)C)c(C)n2C(=O)c1ccc(Cl)cc1", "efficacy": 62.6}
{"smiles": "COc1cc2c3cc1Oc1cc(ccc1O)C[C@@H]1c4c(cc(OC)c(O)c4Oc4ccc(cc4)C[C@@H]3N(C)CC2)CC[N+]1(C)C", "efficacy": -16.5}
{"smiles": "O=C1O[C@H](CO)[C@@H](O)[C@H](O)[C@H]1O", "efficacy": 24.7}
{"smiles": "COc1cc(OC)c(C(=O)CCCN2CCCC2)c(OC)c1", "efficacy": -22.4}
{"smiles": "CCOC(=O)Oc1ccc(CCNC(=O)[C@H](CCSC)NC(C)=O)cc1OC(=O)OCC", "efficacy": -12.4}
